Results filed as inconclusive are left out. Calls of active or inactive are those of the source. Unless noted, the call rests on the fitted dose curve. Non-standard residues stand in square brackets, D forms with d. Residues, ends and D or L forms follow the SMILES beside them. *: point of attachment. Sta = CC(C)C[C@H](N)[C@@H](O)CC(=O)O; Isovaleryl = CC(C)CC(=O)*
Key:
[1] = qHTS assay to identify small molecule antagonists of the estrogen related receptor signaling pathway with the pleiotropic PPARgamma coactivator (PGC) from Tox21 10K library - cell viability counter screen (AID 1224840; active means well fitted cell-killing curve with a large enough effect in the repeat runs, not every such curve was filed as active; further: nearly all actives have a fitted effect of over 40% in size); settings: PGC/ERR reporter cells viability, CellTiter-Fluor, 17.5 h; series mostly up to 92.4 µM
How it was run: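 PGC/ERR cells were seeded at 2,000 cells/well and left 6 hours at 37 C/5% CO2 before pin-tool addition of compounds in DMSO. After 17.5 hours at 37 C, CellTiter-Fluor was added and fluorescence read 30 minutes later.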

[2] = molecular target: Thyrotropin receptor (Homo sapiens) (UniProt P16473); assay: qHTS assay to identify small molecule agonists of the thyroid stimulating hormone receptor (TSHR) signaling pathway (AID 1224843); settings: TSHR-HEK293 cells, cAMP HTRF, agonist mode, 30 min; series mostly up to 92.4 µM; further: nearly all actives have a fitted effect of over 45% in size; further: potency means the concentration at half of the fitted maximal effect
Sequence of Thyrotropin receptor (Homo sapiens) (P16473 whole entry, looked up): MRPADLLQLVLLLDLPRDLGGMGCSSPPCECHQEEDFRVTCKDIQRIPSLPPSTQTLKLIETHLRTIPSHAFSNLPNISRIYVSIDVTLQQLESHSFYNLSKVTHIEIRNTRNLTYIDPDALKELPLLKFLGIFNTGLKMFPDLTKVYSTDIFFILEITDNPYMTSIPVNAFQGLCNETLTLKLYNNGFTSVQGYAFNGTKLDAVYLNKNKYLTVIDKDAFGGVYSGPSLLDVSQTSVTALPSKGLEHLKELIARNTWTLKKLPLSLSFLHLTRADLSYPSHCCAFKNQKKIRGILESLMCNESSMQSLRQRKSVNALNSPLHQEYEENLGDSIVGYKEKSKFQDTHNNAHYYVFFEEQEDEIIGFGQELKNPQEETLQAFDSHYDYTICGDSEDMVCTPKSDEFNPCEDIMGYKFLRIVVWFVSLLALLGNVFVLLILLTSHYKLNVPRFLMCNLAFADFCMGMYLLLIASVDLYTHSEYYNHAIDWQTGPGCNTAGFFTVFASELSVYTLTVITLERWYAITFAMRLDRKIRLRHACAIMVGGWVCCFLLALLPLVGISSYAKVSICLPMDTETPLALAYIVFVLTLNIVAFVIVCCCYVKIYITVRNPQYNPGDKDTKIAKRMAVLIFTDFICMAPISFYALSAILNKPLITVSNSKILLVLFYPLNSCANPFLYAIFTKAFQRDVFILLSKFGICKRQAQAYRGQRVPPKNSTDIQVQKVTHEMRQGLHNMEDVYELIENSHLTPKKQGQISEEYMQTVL
How it was run: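 TSHR-HEK293 cells in agonist mode, 30 min room-temperature step, then cAMP measured by competitive HTRF (cAMP-d2 with anti-cAMP cryptate) after 1 h at room temperature. Tested at 15 concentrations in triplicate.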

[3] = qHTS assay to identify small molecule agonists of the hypoxia (HIF-1) signaling pathway - cell viability counter screen (AID 1224844); settings: HRE-bla ME-180 viability, CellTiter-Glo luminescence, 17 h; series mostly up to 76.8 µM; further: nearly all actives have a fitted effect of over 50% in size
How it was run: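 HRE-bla ME-180 cells in medium with 0.5% dialyzed FBS were preincubated 5 hrs at 37C, exposed to compounds for 17 hrs, then viability was read as CellTiter-Glo luminescence after 30 min at room temperature, in the reporter wells.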

[4] = qHTS assay to identify small molecule agonists of H2AX (AID 1224845; active means well fitted activation curve with a large enough effect in the signal ratio in the repeat runs, not every such curve was filed as active; the % refers to the signal ratio); settings: CHO-K1 phospho-H2AX Ser139 HTRF, 3 h; series mostly up to 154 µM
How it was run: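 Wild-type CHO-K1 cells, plated overnight, exposed 3hr at 37C to 15 concentrations (0.76% DMSO final). Lysed, then HTRF anti-pH2AX (S139) cryptate and anti-H2AX-d2 antibodies, 24 hr room temperature; 665/620 nm emission read.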

[5] = qHTS assay to identify small molecule agonists of the hypoxia (HIF-1) signaling pathway (AID 1224846; active means well fitted activation curve with a large enough effect in the signal ratio in the repeat runs, not every such curve was filed as active; the % refers to the signal ratio); settings: HRE-bla ME-180 cells, beta-lactamase ratio, 17 h; series mostly up to 76.8 µM
How it was run: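 HRE-bla ME-180 cells (beta-lactamase reporter under hypoxia response element) were plated at 2,000 cells/well in medium with 0.5% dialyzed FBS, rested 5 hrs, then given compounds in DMSO for 17 hrs at 37C, 5% CO2. Reporter induction was read with CCF4-AM FRET substrate.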

[6] = qHTS assay to identify small molecule agonists of H2AX - cell viability counter screen (AID 1224847); settings: CHO-K1 viability, CellTiter-Glo luminescence, 3 h; series mostly up to 154 µM; further: top concentration of the series differs between compounds; nearly all actives have a fitted effect of over 30% in size
How it was run: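 Viability of CHO-K1 (wild type) cells after 3 hr compound exposure was measured by CellTiter-Glo luminescence.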

[7] = qHTS assay to identify small molecule antagonists of the estrogen related receptor (ERR) signaling pathway from Tox21 library (AID 1224848; active means well fitted inhibition curve with a large enough effect in the repeat runs; further: nearly all actives have a fitted effect of over 50% in size); settings: ERR reporter cell line, luciferase antagonist mode, 18 h; series mostly up to 92.4 µM
How it was run: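 ERR reporter cell line (from NTP) seeded 2,000 cells/well, rested 6 h at 37 C/5% CO2, then pin-dosed with compounds in DMSO. After 18 h at 37 C, ONE-Glo added; luminescence read after 30 min at room temperature.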

[8] = qHTS assay to identify small molecule agonists of the estrogen related receptor (ERR) signaling pathway from Tox21 library (AID 1224849); settings: ERR reporter cell line, ONE-Glo luciferase, 18 h; at 92.4 µM (top of the series) unless noted; further: nearly all actives have a fitted effect of over 15% in size
How it was run: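 ERR reporter cell line (NTP) seeded, rested 6 h at 37 C/5% CO2, then pinned with Tox21 compounds in DMSO. After 18 h at 37 C, ONE-Glo luciferase luminescence was read following 30 min at room temperature.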
On the % scale 0 is the no-effect control and ±100 the full control effect.

CC(=O)Nc1ccc(S(=O)(=O)Nc2cc(C)on2)cc1
inactive: outcome [1] | Potency [2] | outcome [3] | outcome [4] | outcome [5] | outcome [6]

CCCC(=O)CC
inactive: outcome [1] | Potency [2] | outcome [3] | outcome [4] | outcome [6]

Cc1ccc2ccccc2n1
inactive: outcome [1] | Potency [2] | outcome [3] | outcome [4] | outcome [6]

CC(C)CC(O)Cc1ccccc1 (centres undefined)
inactive: outcome [1] | Potency [2] | outcome [3] | outcome [4] | outcome [6]

O=C(CCBr)N1CCN(C(=O)CCBr)CC1
inactive: outcome [1] | Potency [2] | outcome [3] | outcome [4] | outcome [5] | outcome [6]

CN1CCN(C(=O)C2CCCCC2)CC1
inactive: outcome [1] | Potency [2] | outcome [3] | outcome [4] | outcome [5] | outcome [6]

CN(C)CCc1c[nH]c2ccc(CS(=O)(=O)N3CCCC3)cc12
inactive: outcome [1] | Potency [2] | outcome [3] | outcome [4] | outcome [5] | outcome [6]

CC(C)(C)NCC(O)COc1cccc2c1CCC(=O)N2 (centres undefined)
inactive: outcome [1] | Potency [2] | outcome [3] | outcome [4] | outcome [6]

CCC(=O)OCCOc1ccccc1
inactive: outcome [1] | Potency [2] | outcome [3] | outcome [4] | outcome [5] | outcome [6]

C=C(C)C(=O)OCCCC
inactive: outcome [1] | Potency [2] | outcome [3] | outcome [4] | outcome [5] | outcome [6]

C/C=C/C(=O)CCCC
inactive: outcome [1] | Potency [2] | outcome [3] | outcome [4] | outcome [5] | outcome [6]

C/C(Cl)=C/CCl
inactive: outcome [1] | Potency [2] | outcome [3] | outcome [4] | outcome [5] | outcome [6]

CCN(CC)CC
inactive: outcome [1] | Potency [2] | outcome [3] | outcome [4] | outcome [5] | outcome [6]

CCCCc1ccc(Cl)cc1
inactive: outcome [1] | Potency [2] | outcome [3] | outcome [4] | outcome [5] | outcome [6]

CC12CCCC=C1C(=O)OC2=O (centres undefined)
inactive: outcome [1] | Potency [2] | outcome [3] | outcome [4] | outcome [5] | outcome [6]

CC(C)CC(=O)N[C@H](C(=O)N[C@H](C(=O)N[C@@H](CC(C)C)[C@@H](O)CC(=O)N[C@@H](C)C(=O)N[C@@H](CC(C)C)[C@@H](O)CC(=O)O)C(C)C)C(C)C (Isovaleryl-VV[Sta]A[Sta]-OH)
inactive: outcome [1] | Potency [2] | outcome [3] | outcome [4] | outcome [6]

CCN1CCN(C(=O)N[C@@H](C(=O)N[C@@H]2C(=O)N3C(C(=O)O)=C(CSc4nnnn4C)CS[C@H]23)c2ccc(O)cc2)C(=O)C1=O
inactive: outcome [1] | Potency [2] | outcome [3] | outcome [4] | outcome [6]

Clc1cc(Cl)c(Cl)c(Cl)c1Cl
inactive: outcome [1] | Potency [2] | outcome [3] | outcome [4] | outcome [5] | outcome [6]

C=CCN(CC=C)CC=C
inactive: outcome [1] | Potency [2] | outcome [3] | outcome [4] | outcome [5] | outcome [6]

C[C@@H]1CC[C@@]2(OC1)O[C@H]1C[C@H]3[C@@H]4CC[C@H]5C[C@@H](O)CC[C@]5(C)[C@H]4CC(=O)[C@]3(C)[C@H]1[C@@H]2C
inactive: viability change, negative = cytotoxic [1] -2.49% [at 8.39 µM] | activation [2] -5.02% [at 8.39 µM] | activity change, negative = cytotoxicity [3] 3.36% [at 6.97 µM] | activation (H2AX phosphorylation) [4] 0.205% [at 14 µM] | activity change, negative = cytotoxicity [6] -1.3% [at 14 µM]

O=C(O)Cc1ccccc1Oc1ccc(Cl)cc1Cl
inactive: outcome [1] | Potency [2] | outcome [3] | outcome [4] | outcome [5] | outcome [6]

CN(C)c1ccncc1
inactive: outcome [1] | Potency [2] | outcome [3] | outcome [4] | outcome [5] | outcome [6] | outcome [7] | activity change, positive = activation [8] -2.4%

CC(=O)OC/C=C(/C)CCC=C(C)C
inactive: outcome [1] | Potency [2] | outcome [3] | outcome [4] | outcome [5] | outcome [6]

COc1ccccc1N1CCN(CC(O)COc2cc(OC)c(OC)c(OC)c2)CC1 (centres undefined)
inactive: outcome [1] | Potency [2] | outcome [3] | outcome [4] | outcome [5] | outcome [6]

CC(=O)c1ccc(O)c(C(N)=O)c1
inactive: outcome [1] | Potency [2] | outcome [3] | outcome [4] | outcome [5] | outcome [6]

O=C(O)/C=C(\CC(=O)O)C(=O)O
inactive: outcome [1] | Potency [2] | outcome [3] | outcome [4] | outcome [6]

NCC1CCC(C(=O)Oc2ccc(CCC(=O)O)cc2)CC1 (centres undefined)
inactive: outcome [1] | Potency [2] | outcome [3] | outcome [4] | outcome [5] | outcome [6]

CCCCCCCOC(C)=O
inactive: outcome [1] | Potency [2] | outcome [3] | outcome [4] | outcome [5] | outcome [6]

N#Cc1cc(NC(=O)C(=O)O)c(Cl)c(NC(=O)C(=O)O)c1
inactive: outcome [1] | Potency [2] | outcome [3] | outcome [4] | outcome [6]

O=c1c(O)c(O)c1=O
active: Potency [2] 27.3 µM
inactive: outcome [1] | outcome [3] | outcome [4] | outcome [6]

CCCCN=C(N)N=C(N)N
inactive: outcome [1] | Potency [2] | outcome [3] | outcome [4] | outcome [6]

COCCCOc1cc(C[C@@H](C[C@H](N)[C@@H](O)C[C@H](C(=O)NCC(C)(C)C(N)=O)C(C)C)C(C)C)ccc1OC
inactive: outcome [1] | Potency [2] | outcome [3] | outcome [4] | outcome [6]

CCCCCCCCCCCCCCCC/C=C/C1CC(=O)OC1=O (centres undefined)
inactive: outcome [1] | Potency [2] | outcome [3] | outcome [4] | outcome [5] | outcome [6]

CCOCCOCCOC(C)=O
inactive: outcome [1] | Potency [2] | outcome [3] | outcome [4] | outcome [5] | outcome [6]

CCCCCCCCCCCCCCBr
inactive: outcome [1] | Potency [2] | outcome [3] | outcome [4] | outcome [6]

CCCOc1ccc(C(=O)OCCN(CC)CC)cc1N
inactive: outcome [1] | Potency [2] | outcome [3] | outcome [4] | outcome [6]
